Compounds with a hit are over-represented: about 12% of the library has one in this group of screens.
BAZ2B block: inhibitors of human BAZ2B bromodomain; Potency, µM (top dose mostly 114 µM), for the others: top-dose activity change, negative = inhibition, actives largely listed as inhibitors; Q9UIF8; 360,000 compounds, 4.4% hits; AlphaScreen BAZ2B-H3K14Ac peptide displacement; also: % is scaled to controls: 0 for no effect and ±100 for the full control effect; nearly all actives have a fitted effect of over 60% in size
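AlphaScreen displacement: compounds (up to 110uM) incubated 30 min at room temperature with a preformed 50 nM BAZ2B/50 nM biotinylated H3K14Ac peptide complex in PBS pH 7.4 with Tween-20. Donor and acceptor beads at 10 ug/mL final added, 20 min light-protected before reading.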
Sfp PPTase inh: Sfp phosphopantetheinyl transferase inhibition; Biochemical Sfp PPTase activity, qHTS; Potency, µM, for inactives: largest response in the series, negative = inhibition, actives largely listed as inhibitors; 310,000 compounds, 3.5% hits; AID 1490;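 also: the enzyme is Sfp with the accession as filed and its product quenches rhodamine fluorescence; 0% = enzyme reaction without inhibitor and -100% = no enzyme wells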
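Reaction rates are the 30-min fluorescence difference (ex 525, em 598 nm) in wells containing 15 nM Sfp, 5 uM rhodamine-CoA and 12.5 uM BHQ-2-YbbR at pH 7.6 with 10 mM MgCl2.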
JMJD2A Tudor: blocks the human JMJD2A Tudor domain. O75164. AlphaScreen JMJD2A-Tudor / H3K4me3 peptide binding. Potency, µM (top dose mostly 114 µM), inactives show at the highest dose activity change, negative = inhibition, actives largely listed as inhibitors. 390,000 compounds, 4.4% hits; also: % is scaled to controls: 0 for no effect and ±100 for the full control effect; nearly all actives have a fitted effect of over 50% in size
HP1b chromo inh: HP1-beta chromodomain-methylated histone interaction inhibition. P83916. AlphaScreen HP1-beta / biotin-H3K9me3 peptide binding. Potency, µM (highest dose often 114 µM), inactives show top-dose activity change, negative = inhibition, most hits filed as inhibitors. 390,000 compounds, 0.56% hits. AID 540317; also: nearly all actives have a fitted effect of over 70% in size
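HP1-beta protein (50 nM final) preincubated 30 min at room temperature with biotinylated H3(1-18)K9me3 peptide (50 nM) in PBS pH 7.4, 0.01% Tween-20, then compound added for 30 min. AlphaScreen streptavidin donor/nickel chelate acceptor beads (10 ug/mL final), 30 min dark, luminescence read.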
G9a block: G9a (human) methyltransferase inhibition; Q96KQ7; G9a H3K9 monomethylation, AlphaScreen, 2 h; Potency, µM (highest dose often 102 µM), for the others: at the highest dose activity, negative = inhibition, hits mostly inhibitors; 350,000 compounds, 8.8% hits; AID 504332; also: % is scaled to controls: 0 for no effect and ±100 for the full control effect; nearly all actives have a fitted effect of over 75% in size
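Signal arises when biotinylated H3K9 peptide, once monomethylated, bridges streptavidin donor and antibody-captured acceptor beads. Enzyme at 20 nM was preincubated 15 min with test compounds; peptide 500 nM and SAM 20 uM then reacted for 2 h.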
L3MBTL1 block: L3MBTL1 (human) inhibition | AlphaScreen L3MBTL1–H3K9me1 peptide binding | AID 485360 | Potency, µM (top dose mostly 57.1 µM), without a hit: top-dose activity, negative = inhibition, actives largely listed as inhibitors | 230,000 compounds, 0.66% hits; also: % is scaled to controls: 0 for no effect and ±100 for the full control effect; nearly all actives have a fitted effect of over 60% in size
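Read-out is AlphaScreen signal from streptavidin donor and nickel chelate acceptor beads (10 ug/mL final each) bridging L3MBTL1 (50 nM) and biotinylated K9-monomethylated H3(1-15) peptide (75 nM), after 30 min compound exposure at room temperature.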
* = called active by the depositor; [ ] = remark or other dose. Calls follow the shape of the dose curve; as a rule, active = well fitted curve in the direction sought with a large enough effect; inconclusive = small, poorly fitted or top-dose-only effect, or another doubt; inactive = no such curve, though single readings can be large; an effect the other way counts as inactive or inconclusive. Potency is read from the fitted curve at half-maximal effect.

What do the screens show for `Cc1ccc(-c2nc(S(=O)(=O)c3ccc(C)cc3)c(SCC(N)=O)o2)cc1`?
BAZ2B block: 3%; Sfp PPTase inh: -15%; JMJD2A Tudor: -12%; HP1b chromo inh: 29%; G9a block: 25µM*

What do the screens show for `CC(C)=C1C(=O)NN(c2ccc(F)c(Cl)c2)C1=O`?
BAZ2B block: inconclusive; Sfp PPTase inh: 17%; JMJD2A Tudor: -29%; HP1b chromo inh: 1%; L3MBTL1 block: -18%

How did CNC(=O)C1(C(F)(F)F)C/C(=C/CCO)CCCO1 (centres undefined) do in these assays?
Sfp PPTase inh: 15%; JMJD2A Tudor: -18%; HP1b chromo inh: 17%

What do the screens show for `Nn1c(Cc2ccc(Br)cc2)n[nH]c1=S`?
BAZ2B block: inconclusive; Sfp PPTase inh: 35µM*; JMJD2A Tudor: 7.1µM*; HP1b chromo inh: inconclusive; G9a block: 2.2µM*; L3MBTL1 block: 3%

How did CC1CCN(C(=S)c2ccccc2O)CC1 do in these assays?
BAZ2B block: -1%; Sfp PPTase inh: 28µM*; JMJD2A Tudor: inconclusive; HP1b chromo inh: inconclusive; G9a block: inconclusive; L3MBTL1 block: -18%

What do the screens show for `CC1=C(c2ccc(C(C)C)cc2)S(=O)(=O)NC1=NCc1ccccc1Br`?
BAZ2B block: -12%; JMJD2A Tudor: -14%; HP1b chromo inh: 21%; G9a block: -26%[59 µM]

What do the screens show for `CCn1c(C)nc2cc(C(=O)N/N=C/c3ccccc3)ccc21`?
BAZ2B block: -1%; Sfp PPTase inh: 3%; JMJD2A Tudor: -13%; HP1b chromo inh: -14%; G9a block: 9%; L3MBTL1 block: -10%

How did Cc1[nH]c(=O)[nH]c1CN1CCCCC1 do in these assays?
BAZ2B block: -4%; Sfp PPTase inh: 8%; G9a block: inconclusive; L3MBTL1 block: 0%

What do the screens show for `Cc1cccc(Cn2c(=O)n(CC3CCC(C(=O)NC(C)C)CC3)c(=O)c3sccc32)c1` (centres undefined)?
BAZ2B block: -3%; JMJD2A Tudor: -7%; HP1b chromo inh: 23%; G9a block: 13%[59 µM]

Results for CCN(C(=O)CSc1nncs1)c1c(N)n(Cc2ccccc2)c(=O)[nH]c1=O ?
BAZ2B block: -19%; Sfp PPTase inh: 6%; JMJD2A Tudor: -11%; HP1b chromo inh: 53%; G9a block: 14µM*; L3MBTL1 block: 5%

What do the screens show for `COc1ccc(Cl)cc1NC(=O)C(C)NC(c1ccccc1)c1ccccc1` (centres undefined)?
BAZ2B block: -2%; Sfp PPTase inh: 6%; JMJD2A Tudor: -1%; HP1b chromo inh: 29%; G9a block: 79µM*; L3MBTL1 block: 14%

Results for COCCN1CCc2nc(SCC(=O)Nc3ccc(C)c(Cl)c3)[nH]c(=O)c2C1 ?
BAZ2B block: 0%; JMJD2A Tudor: -1%; HP1b chromo inh: 54%; G9a block: inconclusive

What do the screens show for `CCOc1ccc(N2C(=O)CC(/C=C3/N(C)c4ccccc4C3(C)C)C2=O)cc1` (centres undefined)?
BAZ2B block: inconclusive; Sfp PPTase inh: 0%; JMJD2A Tudor: inconclusive; HP1b chromo inh: 8%; G9a block: 14µM*

What do the screens show for `COc1ccc(CNC(=O)c2cccn2-c2nnc(N3CCCC3)s2)c(OC)c1`?
BAZ2B block: -9%; JMJD2A Tudor: -22%; HP1b chromo inh: 1%; G9a block: 1%[59 µM]

What do the screens show for `COc1ccc(Cl)cc1NC(=S)N(Cc1ccc(C(=O)O)cc1)Cc1ccc(OC)c(OC)c1`?
BAZ2B block: -15%; Sfp PPTase inh: 40µM*; JMJD2A Tudor: -21%; HP1b chromo inh: -6%; G9a block: 28µM*

How did COc1ccc(-c2nc3cnc(Nc4cccc(OC)c4)nc3n(C3CC3)c2=O)cc1 do in these assays?
Sfp PPTase inh: 4%; G9a block: 6%[0.501 µM]

Results for Cc1ccc2nc(COc3ccccc3NC(=O)c3ccccc3F)cc(=O)n2c1 ?
BAZ2B block: 6%; JMJD2A Tudor: 4%; HP1b chromo inh: 29%[57 µM]; G9a block: -7%[59 µM]

Results for COc1ccccc1Nc1sc(C(=O)c2ccc(C)cc2C)c(N)c1S(=O)(=O)c1ccccc1 ?
BAZ2B block: -21%; JMJD2A Tudor: -31%; HP1b chromo inh: 14%[57 µM]; G9a block: -24%[59 µM]

How did Cc1ccc(NC(=O)C(Cc2ccccc2)n2cccc2)cc1 (centres undefined) do in these assays?
BAZ2B block: -38%; Sfp PPTase inh: 3%; JMJD2A Tudor: -11%; HP1b chromo inh: 5%; G9a block: 8%

How did N=c1c2c(-c3ccccc3)c(-c3ccccc3)n(Cc3ccco3)c2ncn1Cc1ccccc1 do in these assays?
BAZ2B block: 45µM*; Sfp PPTase inh: 22µM*; JMJD2A Tudor: -18%; HP1b chromo inh: 14%; G9a block: -9%[12.7 µM]

How did COc1ccc(NC(=O)C2(S(=O)(=O)c3ccc(C)cc3)CC2)c(OC)c1 do in these assays?
BAZ2B block: -7%; JMJD2A Tudor: -9%; HP1b chromo inh: 34%; G9a block: -4%[59 µM]

What do the screens show for `Cc1ccc(Cn2c(=O)n(Cc3ccco3)c(=O)c3oc4ccccc4c32)cc1`?
BAZ2B block: -16%; JMJD2A Tudor: -14%; HP1b chromo inh: 36%; G9a block: -18%[59 µM]

How did Cc1ccc(-n2c3nc(=O)n(C)c(=O)c-3cc3c(Cl)cccc32)c(C)c1 do in these assays?
JMJD2A Tudor: -6%; HP1b chromo inh: 26%; G9a block: -7%[59 µM]

How did CCCOC(=O)c1ccc(N)cc1 do in these assays?
Sfp PPTase inh: -6%; G9a block: 8%[12.7 µM]

How did COC(=O)C1CSc2[nH]c(=O)sc2C1c1ccc(OC)c(OC)c1 (centres undefined) do in these assays?
BAZ2B block: -29%; Sfp PPTase inh: -23%; JMJD2A Tudor: -9%; HP1b chromo inh: -5%; G9a block: 71µM*; L3MBTL1 block: -2%

How did COc1cc(NC(C)CCc2ccccc2)cc(OC)c1OC (centres undefined) do in these assays?
BAZ2B block: inconclusive; Sfp PPTase inh: -20%; JMJD2A Tudor: 45µM*; HP1b chromo inh: inconclusive; L3MBTL1 block: -12%

How did C=CCn1c(-c2cccc(S(=O)(=O)N(CC)CC)c2)n[nH]c1=S do in these assays?
Sfp PPTase inh: inconclusive; JMJD2A Tudor: 13µM*; HP1b chromo inh: 13%; G9a block: 3.5µM*; L3MBTL1 block: inconclusive
